About 83,000 compounds went through this panel and 20% of them were active in at least one assay; those are over-represented in the sample as a whole.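 Step 1: grow cells in 96-well plates. Step 2: add test compound at a single concentration. Step 3: incubate 48 h. Step 4: record percent growth.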 Values without a mark were called inactive. Activity calls are given as the source filed them. How the source made its calls: active means growth percent below 10; inactive means the rest.
tested on: CAKI-1 renal; assay: NCI-60 one-dose screen, 48 h (100 = growth as untreated, 0 = no growth, -100 = all killed); details: 10 µM unless noted

Compound | growth [%]
O=C1c2cccc3c(-c4ccc5c(c4)ncn5C4CCCCC4)ccc(c23)C(=O)N1CCO | 77.5
O=C(/C(=C\c1ccc([N+](=O)[O-])cc1)S(=O)Cc1ccc(F)cc1)c1ccc(F)cc1 (configuration not stated) | 44.3
NNC(=O)c1ccc(-n2nc(-c3ccccc3)c3ccccc32)cc1 | 76.5

tested on: A498 renal; assay: as above; details: 10 µM unless noted

Compound | growth
NC(=O)CSSCC(N)=O | 127%
C=C(C)[C@@H]1CC[C@]2(C(=O)N3CCN(C)CC3)CC[C@]3(C)[C@H](CC[C@@H]4[C@@]5(C)CC[C@H](O)C(C)(C)[C@@H]5CC[C@]43C)[C@@H]12 | 98.7%
O=C1Nc2cc(Cl)ccc2/C1=C\c1c(-c2ccc(F)cc2)nc2ccccn12 | -17% (active)
CCc1ccc(-c2cn3ccnc3c(-c3ccc4ncn(Cc5ccccc5)c4c3)n2)cc1 | 105%
CCOC(=O)c1cc(C(=O)c2ccc(OC)c(OC)c2)n2ccc(/C=C/c3cc[n+](CC(=O)c4ccc(OC)c(OC)c4)cc3)cc12 | 95.6%
COc1cc(/C=C\c2cc(OC)c(OC)c(OC)c2)cc(NC(=O)/C=C/c2cc(OC)c(OC)c(OC)c2)c1OC | 41.5%
CN1C(N2CCN(S(=O)(=O)c3ccccc3)CC2)=NS(=O)(=O)c2ccccc21 | 155%
O=C1Nc2ccccc2/C1=C\c1c(-c2ccc(F)cc2)nc2ccccn12 | 70.8%
OCc1cnc2ccccc2c1NC1CCCCCC1 | 79.4%
Oc1c(Cl)cc(Cl)c(Cl)c1CNCCNCc1c(O)c(Cl)cc(Cl)c1Cl | 51.3%
CN1[C@@H]2CC[C@H]1/C(=C\c1ccccc1)C(=O)/C2=C/c1ccccc1 | 71.7%
O=C1c2c(c3c4cccc(F)c4[nH]c3c3ccc4ccccc4c23)C(=O)N1O | 27.2%
CN(C)CCC(=O)c1ccc([N+](=O)[O-])cc1 | 88.4%
Cc1ccc(-c2nc3ccccn3c2/C=C2/C(=O)Nc3cc(Cl)ccc32)cc1 | 98.2%
CC(=O)[C@@H]1CC[C@]2(C(N)=O)CC[C@]3(C)[C@H](CC[C@@H]4[C@@]5(C)CCCNC(C)(C)[C@@H]5CC[C@]43C)[C@@H]12 | 96.6%
CC(C)N1C(=O)S/C(=C2/SC(=O)N(C(C)C)C2=O)C1=O | 89.5%
NS(=O)(=O)c1ccc(CCN2C(=O)C3C(C2=O)C2(Cl)C(Cl)=C(Cl)C3(Cl)C2(Cl)Cl)cc1 (configuration not stated) | 114%

Compound | growth
Nc1c(S(=O)(=O)O)cc2c3c(cccc13)C(=O)OC2=O | 106%
O=C(CCN1CCCC1)c1ccc([N+](=O)[O-])cc1 | 92.9%
O=C1Nc2ccc(F)cc2/C1=C\c1c(-c2ccccc2)nc2ccccn12 | 43.1%
O=Cc1ccc(-c2cn3ccnc3c(-c3ccc4ncn(Cc5ccccc5)c4c3)n2)cc1 | 88.8%
N#C/C(=C\c1ccc(C(F)(F)F)cc1)c1cc2ccccc2[nH]1 | 90.3%
O=C1c2cccc3c(-c4ccc5c(c4)ncn5C4CCCCC4)ccc(c23)C(=O)N1c1nc2ccccc2s1 | 121%
Cc1cccc(-c2cn3ccnc3c(-c3ccc4ncn(Cc5ccccc5)c4c3)n2)c1 | 77.9%
CCOC(=O)C1=C(CCl)NC(=O)NC1c1ccc2c(c1)OCO2 (configuration not stated) | 98%
CCCN1[C@@H]2CC[C@H]1/C(=C\c1ccc(OC)c(OC)c1)C(=O)/C2=C/c1ccc(OC)c(OC)c1 | 23.6%
COc1ccc(C(=O)C2C(C#N)C(C#N)C3c4ccccc4C=CN23)cc1 (configuration not stated) | 80.9%
O=C(C[n+]1cccc2ccccc21)c1ccc(O)c(O)c1 | 88.4%
COc1ccc(C(=O)c2nc3ccccc3n2CC(=O)c2ccc(F)cc2)cc1 | 116%
CC(=O)[C@@H]1CC[C@]2(CO)CC[C@]3(C)[C@H](CC[C@@H]4[C@@]5(C)CCCNC(C)(C)[C@@H]5CC[C@]43C)[C@@H]12 | 95.3%
NS(=O)(=O)c1ccc(CCN2C(=O)C=CC2=O)cc1 | 106%
Nc1ccccc1NC(=O)c1ccc(-n2nc(-c3ccccc3)c3ccccc32)cc1 | 89.8%
N#CC1C(C#N)C2c3ccccc3C=CN2C1C(=O)c1ccc(Br)cc1 (configuration not stated) | 101%
O=C(CNCCN1CCOCC1)N1c2cccc3cccc(c23)N(C(=O)CNCCN2CCOCC2)C1c1cn(-c2ccccc2)nc1-c1cccc([N+](=O)[O-])c1 | 84.5%

— PubChem BioAssay (NCI)
